FLuc counter: inhibits or activates purified firefly luciferase, miR-21 counter-screen; purified FLuc, Km substrates, luminescence inhibition; Potency, µM (doses to about 57.5 µM), for inactives: at the top dose activity change, negative = inhibition, actives largely listed as inhibitors; 360,000 compounds, 6.9% hits;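 note: plate controls were vehicle for no effect and reference inhibitor for full effect; nearly all actives have a fitted effect of over 55% in size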
Target sequence (P08659 whole entry, looked up): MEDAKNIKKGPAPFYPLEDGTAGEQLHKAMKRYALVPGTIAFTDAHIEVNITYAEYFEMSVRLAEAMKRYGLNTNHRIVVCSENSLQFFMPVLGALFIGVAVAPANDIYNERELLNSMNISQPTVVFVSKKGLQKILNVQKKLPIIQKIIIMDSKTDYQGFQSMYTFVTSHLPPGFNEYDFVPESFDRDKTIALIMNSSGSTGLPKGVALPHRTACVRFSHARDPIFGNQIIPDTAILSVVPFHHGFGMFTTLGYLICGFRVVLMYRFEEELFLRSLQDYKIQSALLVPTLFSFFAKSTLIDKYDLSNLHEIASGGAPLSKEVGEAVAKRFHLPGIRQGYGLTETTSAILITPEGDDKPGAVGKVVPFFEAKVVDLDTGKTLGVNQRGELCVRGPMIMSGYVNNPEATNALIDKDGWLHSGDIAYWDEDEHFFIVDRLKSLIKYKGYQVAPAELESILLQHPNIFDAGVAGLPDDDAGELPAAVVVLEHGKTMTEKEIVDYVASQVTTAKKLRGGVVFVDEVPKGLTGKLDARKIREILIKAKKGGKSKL
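Purified P. pyralis luciferase (10nM final) with 10uM D-luciferin and 10uM ATP (Km levels) in 50mM Tris acetate pH 7.5, 10mM Mg acetate, 0.01% Tween-20, 0.05% BSA; qHTS 6-point titration, ~60 µM downward; luminescence read.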
ELG1 genotoxic: inducers of genotoxicity in HEK293T ELG1-luciferase cells; HEK293T ELG1-luciferase reporter, luminescence, 16 h; Potency, µM (top dose mostly 46 µM), for inactives: at the top dose activity change, positive = activation, most hits filed as activators; 330,000 compounds, 1.3% hits; note: % of control where 0% means no effect; nearly all actives have a fitted effect of over 60% in size
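HEK293T cells expressing luciferase-tagged ELG1 were treated with compound or DMSO for 16 hr at 37°C. Luciferase activity was then read after 30 min with ONE-Glo at room temperature; rising signal flags genetic stress.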
Rab9 promoter act: activates the Rab9 promoter. Huh7 Rab9 promoter-luciferase reporter, luminescence, 24 h. Potency, µM (titrated, usually from 9.22 µM), for the others: top-dose activation, negative = inhibition, usual class: activators. 320,000 compounds, 2.8% hits. AID 485297; note: % of control where 0% means no effect; nearly all actives have a fitted effect of over 60% in size
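Luminescence from Amplite-detected luciferase (10 minutes, ambient) reports Rab9 promoter activation. Before that, stable Rab9-luciferase Huh7 cells (1500/well, reduced-serum OP-MEM I plus 10% FBS) were exposed to compound for 24 hours at 37C.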
NPC1 promoter act: activators of NPC1 promoter; Huh7 NPC1 promoter luciferase reporter, 24 h; Potency, µM (series often up to 9.22 µM), for inactives: at the top dose activation, actives largely listed as activators; 320,000 compounds, 2.4% hits; note: % of control where 0% means no effect; nearly all actives have a fitted effect of over 60% in size
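Stably transfected Huh7 (NPC1 promoter→luciferase), 1500 cells/well in Opti-MEM + 10% FBS, 2 h settle, then compound 24 h at 37 °C. Luminescence after 10 min with Amplite reagent.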
SMN2 splice up: enhancers of SMN2 splice variant expression; 210,000 compounds, 2.8% hits; HEK293 SMN2-luciferase splicing reporter, luminescence, 30-36 h; Potency, µM (highest dose often 46.1 µM), for the others: at the highest dose activity change, positive = activation, actives largely listed as activators; note: % of control where 0% means no effect; nearly all actives have a fitted effect of over 55% in size
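HEK293 cells carry an SMN2 […]–luciferase reporter in which exon 7 inclusion puts luciferase in frame. Cells were plated 10-12 h before compound addition, then incubated 30-36 h at 37C. ONE-Glo luminescence was read; sodium butyrate at 4.5 mM final served as control.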
Luc counter: counter-screen: inhibitors of Kinase-Glo firefly luciferase | Q27757 | Kinase-Glo luciferase, ATP luminescence, 8 min | AID 1379 | Potency, µM (top dose mostly 38.3 µM), inactives show at the highest dose activity change, negative = inhibition, usual class: inhibitors | 200,000 compounds, 0.28% hits; note: % is set by controls: 0 for no effect and ±100 for the full control effect; nearly all actives have a fitted effect of over 60% in size
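Luminescence was the read-out, taken after 8-minute incubation at ambient temperature. Luciferase turned over luciferin with 10 uM ATP in imidazole pH 7.2 buffer containing KCl, MgCl2, Tween 20 and BSA.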
* hit, by the source's call; [ ] = remark or other dose. Most compounds without a hit are left out; they make up all but 7.5% or so of the library. Calls come from the whole dose curve; as a rule, active = well fitted curve in the direction sought with a large enough effect; inconclusive = small, poorly fitted or top-dose-only effect, or another doubt; inactive = no such curve, though single readings can be large; an effect the other way counts as inactive or inconclusive. Potency is the fitted concentration of half-maximal effect.

`Cc1c(NC(=O)C(C)OC(=O)/C=C/c2ccc3c(c2)OCO3)c(=O)n(-c2ccccc2)n1C` (stereo unspecified) gave FLuc counter 15µM*, ELG1 genotoxic 8%, Rab9 promoter act 7%, NPC1 promoter act 0%, SMN2 splice up 7% and Luc counter -2%.
`COc1ccc(NC(=O)NCc2ccc(Cl)cc2)cc1` gave FLuc counter -1%, ELG1 genotoxic 15%, Rab9 promoter act 2% and NPC1 promoter act -6%.
`Cc1ccc(Cn2ccc(C3CC3)n2)cc1` gave FLuc counter 17µM*, ELG1 genotoxic 24%, Rab9 promoter act inconclusive, NPC1 promoter act inconclusive, SMN2 splice up inconclusive and Luc counter -3%.
`COc1cccc(OCc2ccc(Cl)cc2)c1C#N` gave FLuc counter 0.54µM*, ELG1 genotoxic inconclusive, Rab9 promoter act 0.56µM* and NPC1 promoter act 0.71µM*.
`O=C(c1ccccc1)n1ccc(-c2cnc(-c3ccccc3)s2)n1` gave FLuc counter 4.3µM*, ELG1 genotoxic 1.6µM*, Rab9 promoter act 1.6µM*, NPC1 promoter act 1.4µM*, SMN2 splice up 3.5µM* and Luc counter -2%.
For O=C(COC(=O)CNC(=O)C1CCCCC1)Nc1ccc(Br)cc1Br the results were ELG1 genotoxic 0%, Rab9 promoter act -6% and NPC1 promoter act 0%.
For O=C(NC1=NC2CCCCC2N1)c1ccccc1 (stereo unspecified) the results were FLuc counter 1.5µM*, ELG1 genotoxic 0.58µM*, Rab9 promoter act 0.32µM*, NPC1 promoter act 0.4µM*, SMN2 splice up 15% and Luc counter inconclusive.
For COc1ccc(NC(=O)c2cc3ccccc3cc2OC)cc1 the results were FLuc counter 3.4µM*, ELG1 genotoxic inconclusive, Rab9 promoter act 29% and NPC1 promoter act inconclusive.
Screening Nc1nnc(CC(=O)N/N=C/c2ccccc2OCc2ccccc2F)s1 returned FLuc counter 1%, ELG1 genotoxic -2%, Rab9 promoter act 0% and NPC1 promoter act 1%.
Screening CCN(CC)c1ccc(/C=C2\SC(=O)N(C(C)C)C2=O)o1 returned FLuc counter 19µM*, ELG1 genotoxic -21%, Rab9 promoter act 27% and NPC1 promoter act 28%.
Screening O=[N+]([O-])c1cc2c(cc1C=Nc1ccccc1)OCO2 returned FLuc counter -13%, ELG1 genotoxic 1%, Rab9 promoter act 0%, NPC1 promoter act -1%, SMN2 splice up -8% and Luc counter -4%.
Screening O=c1cc(-c2ccc(F)cc2)[nH][nH]1 returned FLuc counter 0%, ELG1 genotoxic -2%, Rab9 promoter act -2%, NPC1 promoter act -4%, SMN2 splice up 19% and Luc counter 0%.
Screening N/C(=N\OC(=O)c1ccc2c(c1)OCO2)c1cccnc1 returned FLuc counter 1.2µM*, ELG1 genotoxic inconclusive, Rab9 promoter act inconclusive, NPC1 promoter act inconclusive and Luc counter inconclusive.
Screening Cc1ccc(C)c(C2=NNC(=NCc3ccccc3)SC2)c1 returned FLuc counter -15%, ELG1 genotoxic -10%, Rab9 promoter act 1%, NPC1 promoter act 11%, SMN2 splice up -3% and Luc counter 2%.
For CN1CCN(C(=S)c2ccc(-c3cccc(Cl)c3Cl)o2)CC1 the results were FLuc counter 4.8µM*, ELG1 genotoxic inconclusive, Rab9 promoter act inconclusive, NPC1 promoter act inconclusive and Luc counter 0%.
`CCOc1ccc2nc(N3CCCC(C(=O)NCCCN4CC(C)CC(C)C4)C3)sc2c1` (stereo unspecified) gave FLuc counter inconclusive, ELG1 genotoxic 2%[9.26 µM], Rab9 promoter act 0.89µM* and NPC1 promoter act 3%.
`COc1cccc(-c2cc(C(=O)N/N=C/c3ccccc3O)[nH]n2)c1` gave Luc counter -3%.
`COc1ccc(CCNc2nc(-c3ccccn3)cs2)cc1OC` gave FLuc counter -18%, ELG1 genotoxic -5%, Rab9 promoter act 13% and NPC1 promoter act -5%.
`CCOc1ccc(/C=C/C(=O)Oc2ccc(OC)cc2)cc1` gave FLuc counter inconclusive, ELG1 genotoxic 3%, Rab9 promoter act 2% and NPC1 promoter act -1%.
Screening Cc1ccc(NC(=O)c2ccc(NC(=O)c3ccccc3)cc2)cc1C returned FLuc counter 27µM*, ELG1 genotoxic inconclusive, Rab9 promoter act inconclusive and NPC1 promoter act inconclusive.
O=C(O)c1ccc(C=C(c2nc3ccccc3s2)c2nc3ccccc3s2)cc1 was read as FLuc counter 12µM*, ELG1 genotoxic -1%, Rab9 promoter act 2%, NPC1 promoter act -3%, SMN2 splice up 0% and Luc counter 7%.
Screening CC(=O)c1cccc(NC(=O)c2cccc(NC(=O)c3ccco3)c2)c1 returned FLuc counter -15%, ELG1 genotoxic -3%, Rab9 promoter act 8% and NPC1 promoter act -1%.
Screening c1ccc2c3c(cc(N4CCOCC4)c2c1)OC1(N2CCOCC2)CCCCC1O3 (stereo unspecified) returned FLuc counter 0%, ELG1 genotoxic -15%, Rab9 promoter act 3%, NPC1 promoter act 1%, SMN2 splice up 22µM* and Luc counter 0%.
Screening COCCNC(=O)c1cc(-c2cccc(OC)c2)on1 returned FLuc counter 12µM*, ELG1 genotoxic inconclusive, Rab9 promoter act 3.2µM*, NPC1 promoter act 3.5µM*, SMN2 splice up 11µM* and Luc counter -8%.
Cc1ccc(O)c(NC(=O)c2cc([N+](=O)[O-])ccc2Cl)c1 was read as FLuc counter 0%, ELG1 genotoxic -15%, Rab9 promoter act -8%, NPC1 promoter act 0%, SMN2 splice up -82% and Luc counter 2%.
Screening C/C(=C\C(=O)c1cccnc1)Nc1ccc(O)cc1 returned FLuc counter 17µM*, ELG1 genotoxic 16µM*, Rab9 promoter act inconclusive, NPC1 promoter act inconclusive, SMN2 splice up 27% and Luc counter -3%.
Screening CC(C)CCOc1ccc(C(=O)NCC2OCCc3ccccc32)cc1 (stereo unspecified) returned FLuc counter -8% and SMN2 splice up -5%.
Screening CC(C)COC(=S)Nc1ccccc1 returned FLuc counter 17µM*, ELG1 genotoxic inconclusive, Rab9 promoter act 2%, NPC1 promoter act 0%, SMN2 splice up -9% and Luc counter 6%.
`Nc1ncnc2c1ncn2[C@@H]1O[C@H](COP(=O)(O)OP(=O)(O)OC[C@H]2OC(O)[C@H](O)[C@@H]2O)[C@@H](O)[C@H]1O` (stereo partly specified) gave SMN2 splice up -7%.

Bioassay records deposited in PubChem by National Center for Advancing Translational Sciences (NCATS).
